Test results as given in the supplement of paper PMC11732987, “Enantioselective OTUD7B fragment discovery through chemoproteomics screening and high-throughput optimisation” (Communications Chemistry, 2025).

Columns and labels:
Experiment in all cases: log2 ratio of Biotin-Ahx-Ub-VS probe labelling (fragment/DMSO); higher = less target engagement (more negative = stronger competition), active = hit call of the paper (q ≤ 0.05, log2 ratio ≤ -1)
Settings in all cases: compound concentration: 200 uM; treatment time: 3 h
USP42 = molecular target: T1, USP42 (UniProt Q9H9J4)
T1 sequence (whole entry): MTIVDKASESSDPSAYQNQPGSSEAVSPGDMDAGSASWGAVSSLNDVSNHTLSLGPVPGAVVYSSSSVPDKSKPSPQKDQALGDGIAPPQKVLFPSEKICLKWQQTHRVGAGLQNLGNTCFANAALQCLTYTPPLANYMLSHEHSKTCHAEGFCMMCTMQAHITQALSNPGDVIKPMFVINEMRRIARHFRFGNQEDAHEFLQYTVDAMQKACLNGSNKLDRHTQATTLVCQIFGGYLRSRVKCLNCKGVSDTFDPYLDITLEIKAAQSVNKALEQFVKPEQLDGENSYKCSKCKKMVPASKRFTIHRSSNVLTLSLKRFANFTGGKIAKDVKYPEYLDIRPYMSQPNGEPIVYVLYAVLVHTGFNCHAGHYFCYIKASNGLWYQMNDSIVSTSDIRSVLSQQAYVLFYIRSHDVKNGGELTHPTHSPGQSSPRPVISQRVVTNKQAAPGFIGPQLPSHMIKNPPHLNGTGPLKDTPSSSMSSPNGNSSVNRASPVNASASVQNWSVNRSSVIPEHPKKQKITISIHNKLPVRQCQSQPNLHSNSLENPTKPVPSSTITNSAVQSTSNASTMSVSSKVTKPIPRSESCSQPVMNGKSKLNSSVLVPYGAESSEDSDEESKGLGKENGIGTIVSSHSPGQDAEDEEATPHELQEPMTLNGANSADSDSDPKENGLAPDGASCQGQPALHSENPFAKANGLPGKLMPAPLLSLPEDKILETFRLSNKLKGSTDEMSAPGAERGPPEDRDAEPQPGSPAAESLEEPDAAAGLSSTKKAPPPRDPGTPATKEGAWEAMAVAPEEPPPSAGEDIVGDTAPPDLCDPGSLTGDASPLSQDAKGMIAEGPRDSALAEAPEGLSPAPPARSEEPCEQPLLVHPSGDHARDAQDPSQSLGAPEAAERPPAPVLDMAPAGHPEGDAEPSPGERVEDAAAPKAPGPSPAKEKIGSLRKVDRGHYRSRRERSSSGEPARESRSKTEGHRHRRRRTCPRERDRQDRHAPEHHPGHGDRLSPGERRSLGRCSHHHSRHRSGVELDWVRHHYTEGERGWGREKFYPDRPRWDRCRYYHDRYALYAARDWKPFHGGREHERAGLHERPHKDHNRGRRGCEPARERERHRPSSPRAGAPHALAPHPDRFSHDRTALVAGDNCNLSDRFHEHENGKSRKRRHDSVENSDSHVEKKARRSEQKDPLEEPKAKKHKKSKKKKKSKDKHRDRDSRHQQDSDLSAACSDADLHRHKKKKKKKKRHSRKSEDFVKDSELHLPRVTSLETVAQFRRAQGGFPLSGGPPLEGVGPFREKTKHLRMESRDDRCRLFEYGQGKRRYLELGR
Method in brief: (§1)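 Average log2 ratios of fragment over vehicle were obtained by unpaired t-test from global-median-normalised Spectronaut label-free quantities. Proteins with ≥2 unique peptides were included. HEK293T lysate (495 µg per sample) was treated in triplicate with fragment at 200 µM or vehicle for 3 h, then with Biotin-Ahx-Ub-VS at 0.5 µM final for 1 h, and labelled DUBs were NeutrAvidin-enriched and run by diaPASEF LC-MS/MS.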

USP46 = USP46 (UniProt P62068)
Method in brief: as §1

USP47 = molecular target: T2, USP47 (UniProt Q96K76)
T2 sequence (whole entry): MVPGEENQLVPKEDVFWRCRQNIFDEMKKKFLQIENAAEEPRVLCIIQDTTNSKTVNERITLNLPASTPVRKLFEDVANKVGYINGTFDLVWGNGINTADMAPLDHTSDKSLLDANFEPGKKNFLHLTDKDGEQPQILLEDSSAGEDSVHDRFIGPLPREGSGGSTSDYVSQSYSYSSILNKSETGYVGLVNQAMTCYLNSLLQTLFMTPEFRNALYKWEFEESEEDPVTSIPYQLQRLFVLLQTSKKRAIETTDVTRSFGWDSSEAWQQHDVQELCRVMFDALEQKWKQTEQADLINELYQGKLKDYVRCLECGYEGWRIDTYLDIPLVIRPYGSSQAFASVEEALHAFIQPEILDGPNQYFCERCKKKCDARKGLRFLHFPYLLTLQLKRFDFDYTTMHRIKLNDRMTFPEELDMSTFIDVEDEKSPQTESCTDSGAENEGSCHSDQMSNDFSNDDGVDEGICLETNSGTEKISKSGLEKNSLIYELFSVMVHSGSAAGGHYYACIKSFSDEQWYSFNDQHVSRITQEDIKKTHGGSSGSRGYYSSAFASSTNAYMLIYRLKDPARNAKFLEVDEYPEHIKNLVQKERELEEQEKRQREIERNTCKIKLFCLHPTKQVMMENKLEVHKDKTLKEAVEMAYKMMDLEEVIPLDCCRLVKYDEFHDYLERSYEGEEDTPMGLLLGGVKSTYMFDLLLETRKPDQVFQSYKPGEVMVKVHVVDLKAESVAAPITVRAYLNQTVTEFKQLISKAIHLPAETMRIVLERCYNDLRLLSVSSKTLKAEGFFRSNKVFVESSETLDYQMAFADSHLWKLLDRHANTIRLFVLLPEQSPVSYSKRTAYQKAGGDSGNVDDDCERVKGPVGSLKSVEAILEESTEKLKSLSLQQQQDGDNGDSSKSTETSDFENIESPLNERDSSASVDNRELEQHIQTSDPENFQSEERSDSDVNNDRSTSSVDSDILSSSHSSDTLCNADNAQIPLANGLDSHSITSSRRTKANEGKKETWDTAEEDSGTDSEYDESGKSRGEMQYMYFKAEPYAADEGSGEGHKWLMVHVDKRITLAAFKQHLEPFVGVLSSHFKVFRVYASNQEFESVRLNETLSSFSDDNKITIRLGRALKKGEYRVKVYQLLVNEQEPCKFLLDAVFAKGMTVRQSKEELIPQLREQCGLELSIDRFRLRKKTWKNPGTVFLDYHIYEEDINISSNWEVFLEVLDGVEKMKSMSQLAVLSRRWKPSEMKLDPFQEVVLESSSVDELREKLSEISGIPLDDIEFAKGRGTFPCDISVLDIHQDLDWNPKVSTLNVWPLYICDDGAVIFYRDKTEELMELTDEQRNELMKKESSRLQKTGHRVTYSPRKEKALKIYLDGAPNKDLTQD
Method in brief: as §1

USP48 = molecular target: T3, USP48 (UniProt Q86UV5)
T3 sequence (whole entry): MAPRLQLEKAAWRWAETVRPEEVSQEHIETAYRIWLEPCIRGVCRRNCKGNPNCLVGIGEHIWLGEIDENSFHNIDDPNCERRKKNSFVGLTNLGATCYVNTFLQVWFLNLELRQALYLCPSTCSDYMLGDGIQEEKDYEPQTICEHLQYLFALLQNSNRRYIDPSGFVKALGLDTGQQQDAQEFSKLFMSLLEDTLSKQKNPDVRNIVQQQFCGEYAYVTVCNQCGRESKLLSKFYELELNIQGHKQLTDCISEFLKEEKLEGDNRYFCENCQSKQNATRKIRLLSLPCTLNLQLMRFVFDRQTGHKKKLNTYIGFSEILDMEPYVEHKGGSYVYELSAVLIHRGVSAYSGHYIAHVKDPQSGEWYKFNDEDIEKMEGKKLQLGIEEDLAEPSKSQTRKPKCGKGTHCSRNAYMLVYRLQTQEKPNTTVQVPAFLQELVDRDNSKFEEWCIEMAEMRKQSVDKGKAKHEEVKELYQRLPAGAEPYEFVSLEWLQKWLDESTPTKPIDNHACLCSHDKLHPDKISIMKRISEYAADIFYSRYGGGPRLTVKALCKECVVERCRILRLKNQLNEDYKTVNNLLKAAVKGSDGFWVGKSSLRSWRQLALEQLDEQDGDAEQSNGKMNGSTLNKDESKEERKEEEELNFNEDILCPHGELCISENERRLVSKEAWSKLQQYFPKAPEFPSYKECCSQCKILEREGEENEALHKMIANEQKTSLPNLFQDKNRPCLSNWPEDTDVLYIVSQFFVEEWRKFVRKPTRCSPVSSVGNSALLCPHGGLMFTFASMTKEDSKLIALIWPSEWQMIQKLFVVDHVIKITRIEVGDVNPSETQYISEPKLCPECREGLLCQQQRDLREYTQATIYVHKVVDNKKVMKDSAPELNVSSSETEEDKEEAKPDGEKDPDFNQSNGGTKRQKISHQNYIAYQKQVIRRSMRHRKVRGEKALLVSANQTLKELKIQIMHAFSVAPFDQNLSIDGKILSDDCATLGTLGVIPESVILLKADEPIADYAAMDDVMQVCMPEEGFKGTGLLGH
Method in brief: as §1

USP5 = molecular target: T4, USP5 (UniProt P45974)
T4 sequence (whole entry): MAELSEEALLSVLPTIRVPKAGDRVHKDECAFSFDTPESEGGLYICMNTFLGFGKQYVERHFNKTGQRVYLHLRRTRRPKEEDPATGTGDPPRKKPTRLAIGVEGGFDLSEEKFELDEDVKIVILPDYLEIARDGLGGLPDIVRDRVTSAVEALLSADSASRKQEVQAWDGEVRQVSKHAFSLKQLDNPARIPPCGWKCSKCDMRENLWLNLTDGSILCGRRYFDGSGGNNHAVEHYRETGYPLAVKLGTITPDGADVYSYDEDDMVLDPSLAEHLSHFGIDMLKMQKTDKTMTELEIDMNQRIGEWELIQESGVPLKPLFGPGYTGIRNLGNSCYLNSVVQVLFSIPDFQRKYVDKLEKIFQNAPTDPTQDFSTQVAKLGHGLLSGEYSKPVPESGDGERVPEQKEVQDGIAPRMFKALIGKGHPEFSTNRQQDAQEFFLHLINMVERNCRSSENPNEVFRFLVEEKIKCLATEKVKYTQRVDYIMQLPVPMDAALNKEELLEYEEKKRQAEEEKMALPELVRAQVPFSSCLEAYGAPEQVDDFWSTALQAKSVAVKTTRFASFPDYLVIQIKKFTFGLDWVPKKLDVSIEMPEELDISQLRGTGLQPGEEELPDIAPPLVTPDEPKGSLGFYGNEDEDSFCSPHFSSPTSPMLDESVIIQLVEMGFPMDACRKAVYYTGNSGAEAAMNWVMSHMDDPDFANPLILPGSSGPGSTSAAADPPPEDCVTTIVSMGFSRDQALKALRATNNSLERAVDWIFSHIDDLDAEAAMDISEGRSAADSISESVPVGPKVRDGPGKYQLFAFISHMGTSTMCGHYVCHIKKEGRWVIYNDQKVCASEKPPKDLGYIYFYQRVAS
Method in brief: as §1

USP54 = USP54 (UniProt Q70EL1)
Method in brief: as §1

USP7 = USP7 (UniProt Q93009)
Method in brief: as §1

USP8 = molecular target: T5, USP8 (UniProt P40818)
T5 sequence (whole entry): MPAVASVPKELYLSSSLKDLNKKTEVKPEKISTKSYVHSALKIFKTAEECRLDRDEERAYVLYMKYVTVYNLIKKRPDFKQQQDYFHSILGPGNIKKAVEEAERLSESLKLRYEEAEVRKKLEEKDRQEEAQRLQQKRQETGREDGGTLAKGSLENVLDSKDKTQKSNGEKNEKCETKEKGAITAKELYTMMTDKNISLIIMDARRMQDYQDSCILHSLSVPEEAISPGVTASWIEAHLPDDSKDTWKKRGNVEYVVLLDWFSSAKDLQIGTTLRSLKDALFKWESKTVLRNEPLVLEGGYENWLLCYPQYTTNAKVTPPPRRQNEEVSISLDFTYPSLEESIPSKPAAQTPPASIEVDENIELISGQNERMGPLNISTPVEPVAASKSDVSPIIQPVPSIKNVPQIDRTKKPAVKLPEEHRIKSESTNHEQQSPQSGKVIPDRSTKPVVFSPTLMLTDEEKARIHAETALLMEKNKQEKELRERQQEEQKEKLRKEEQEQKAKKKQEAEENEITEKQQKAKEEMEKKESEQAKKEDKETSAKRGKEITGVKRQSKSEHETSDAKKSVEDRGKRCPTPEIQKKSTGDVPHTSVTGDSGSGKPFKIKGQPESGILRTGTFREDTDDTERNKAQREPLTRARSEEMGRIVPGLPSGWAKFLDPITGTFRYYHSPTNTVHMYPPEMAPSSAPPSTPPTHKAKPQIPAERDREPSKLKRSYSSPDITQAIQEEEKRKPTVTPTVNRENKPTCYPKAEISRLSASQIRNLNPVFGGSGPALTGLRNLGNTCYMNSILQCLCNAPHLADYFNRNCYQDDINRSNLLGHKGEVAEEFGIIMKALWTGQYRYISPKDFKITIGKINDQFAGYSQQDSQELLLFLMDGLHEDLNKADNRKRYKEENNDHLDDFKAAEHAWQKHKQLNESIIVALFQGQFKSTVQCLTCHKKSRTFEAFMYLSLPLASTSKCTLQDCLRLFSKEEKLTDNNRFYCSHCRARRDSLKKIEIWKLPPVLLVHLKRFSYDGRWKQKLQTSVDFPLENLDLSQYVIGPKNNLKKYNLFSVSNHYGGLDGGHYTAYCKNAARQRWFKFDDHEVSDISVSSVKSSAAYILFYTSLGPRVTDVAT
Method in brief: as §1

USP9X = USP9X (UniProt Q93008)
Method in brief: as §1

UniProt O00487 = molecular target: UniProt O00487
Method in brief: as §1

Measured: log2 ratio of Biotin-Ahx-Ub-VS probe labelling

Sequence of USP7 (Q93009 whole entry, looked up): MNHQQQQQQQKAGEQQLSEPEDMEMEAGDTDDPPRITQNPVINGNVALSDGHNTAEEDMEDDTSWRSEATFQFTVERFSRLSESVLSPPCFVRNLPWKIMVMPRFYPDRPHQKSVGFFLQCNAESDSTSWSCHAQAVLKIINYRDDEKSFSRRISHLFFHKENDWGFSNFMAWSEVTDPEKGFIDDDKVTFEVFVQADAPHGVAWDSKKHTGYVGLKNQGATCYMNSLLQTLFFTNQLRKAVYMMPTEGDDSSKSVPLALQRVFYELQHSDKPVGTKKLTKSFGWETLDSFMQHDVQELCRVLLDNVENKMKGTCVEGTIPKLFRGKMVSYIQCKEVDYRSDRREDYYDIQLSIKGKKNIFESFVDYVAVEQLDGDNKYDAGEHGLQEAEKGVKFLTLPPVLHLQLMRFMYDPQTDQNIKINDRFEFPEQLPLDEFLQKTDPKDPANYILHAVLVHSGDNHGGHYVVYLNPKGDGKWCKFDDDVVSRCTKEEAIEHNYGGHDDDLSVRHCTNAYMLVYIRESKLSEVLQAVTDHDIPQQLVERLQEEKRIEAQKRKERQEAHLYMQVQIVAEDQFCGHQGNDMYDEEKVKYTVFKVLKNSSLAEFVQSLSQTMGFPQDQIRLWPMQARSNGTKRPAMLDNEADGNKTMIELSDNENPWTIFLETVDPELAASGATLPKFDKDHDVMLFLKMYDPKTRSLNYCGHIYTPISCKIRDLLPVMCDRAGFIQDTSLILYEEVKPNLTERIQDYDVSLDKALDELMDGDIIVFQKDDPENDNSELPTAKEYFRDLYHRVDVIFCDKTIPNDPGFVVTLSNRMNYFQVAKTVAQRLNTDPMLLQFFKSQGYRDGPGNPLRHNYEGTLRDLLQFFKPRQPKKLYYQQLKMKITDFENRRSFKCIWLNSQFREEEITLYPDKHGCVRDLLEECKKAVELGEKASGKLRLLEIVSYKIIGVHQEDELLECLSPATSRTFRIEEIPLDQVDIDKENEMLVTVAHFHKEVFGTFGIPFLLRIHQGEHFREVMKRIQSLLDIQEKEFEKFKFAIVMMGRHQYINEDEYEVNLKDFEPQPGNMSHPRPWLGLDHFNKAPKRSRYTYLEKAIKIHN
Sequence of UniProt O00487 (O00487 whole entry): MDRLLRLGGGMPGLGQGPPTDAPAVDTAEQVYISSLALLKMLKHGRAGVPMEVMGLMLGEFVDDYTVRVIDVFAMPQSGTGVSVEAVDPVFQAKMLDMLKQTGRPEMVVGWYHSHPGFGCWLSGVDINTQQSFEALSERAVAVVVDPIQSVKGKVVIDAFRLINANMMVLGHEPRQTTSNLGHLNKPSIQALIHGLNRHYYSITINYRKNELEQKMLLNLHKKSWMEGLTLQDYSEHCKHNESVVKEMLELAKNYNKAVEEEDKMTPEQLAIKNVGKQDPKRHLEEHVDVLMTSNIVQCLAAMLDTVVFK
Sequence of USP54 (Q70EL1 whole entry): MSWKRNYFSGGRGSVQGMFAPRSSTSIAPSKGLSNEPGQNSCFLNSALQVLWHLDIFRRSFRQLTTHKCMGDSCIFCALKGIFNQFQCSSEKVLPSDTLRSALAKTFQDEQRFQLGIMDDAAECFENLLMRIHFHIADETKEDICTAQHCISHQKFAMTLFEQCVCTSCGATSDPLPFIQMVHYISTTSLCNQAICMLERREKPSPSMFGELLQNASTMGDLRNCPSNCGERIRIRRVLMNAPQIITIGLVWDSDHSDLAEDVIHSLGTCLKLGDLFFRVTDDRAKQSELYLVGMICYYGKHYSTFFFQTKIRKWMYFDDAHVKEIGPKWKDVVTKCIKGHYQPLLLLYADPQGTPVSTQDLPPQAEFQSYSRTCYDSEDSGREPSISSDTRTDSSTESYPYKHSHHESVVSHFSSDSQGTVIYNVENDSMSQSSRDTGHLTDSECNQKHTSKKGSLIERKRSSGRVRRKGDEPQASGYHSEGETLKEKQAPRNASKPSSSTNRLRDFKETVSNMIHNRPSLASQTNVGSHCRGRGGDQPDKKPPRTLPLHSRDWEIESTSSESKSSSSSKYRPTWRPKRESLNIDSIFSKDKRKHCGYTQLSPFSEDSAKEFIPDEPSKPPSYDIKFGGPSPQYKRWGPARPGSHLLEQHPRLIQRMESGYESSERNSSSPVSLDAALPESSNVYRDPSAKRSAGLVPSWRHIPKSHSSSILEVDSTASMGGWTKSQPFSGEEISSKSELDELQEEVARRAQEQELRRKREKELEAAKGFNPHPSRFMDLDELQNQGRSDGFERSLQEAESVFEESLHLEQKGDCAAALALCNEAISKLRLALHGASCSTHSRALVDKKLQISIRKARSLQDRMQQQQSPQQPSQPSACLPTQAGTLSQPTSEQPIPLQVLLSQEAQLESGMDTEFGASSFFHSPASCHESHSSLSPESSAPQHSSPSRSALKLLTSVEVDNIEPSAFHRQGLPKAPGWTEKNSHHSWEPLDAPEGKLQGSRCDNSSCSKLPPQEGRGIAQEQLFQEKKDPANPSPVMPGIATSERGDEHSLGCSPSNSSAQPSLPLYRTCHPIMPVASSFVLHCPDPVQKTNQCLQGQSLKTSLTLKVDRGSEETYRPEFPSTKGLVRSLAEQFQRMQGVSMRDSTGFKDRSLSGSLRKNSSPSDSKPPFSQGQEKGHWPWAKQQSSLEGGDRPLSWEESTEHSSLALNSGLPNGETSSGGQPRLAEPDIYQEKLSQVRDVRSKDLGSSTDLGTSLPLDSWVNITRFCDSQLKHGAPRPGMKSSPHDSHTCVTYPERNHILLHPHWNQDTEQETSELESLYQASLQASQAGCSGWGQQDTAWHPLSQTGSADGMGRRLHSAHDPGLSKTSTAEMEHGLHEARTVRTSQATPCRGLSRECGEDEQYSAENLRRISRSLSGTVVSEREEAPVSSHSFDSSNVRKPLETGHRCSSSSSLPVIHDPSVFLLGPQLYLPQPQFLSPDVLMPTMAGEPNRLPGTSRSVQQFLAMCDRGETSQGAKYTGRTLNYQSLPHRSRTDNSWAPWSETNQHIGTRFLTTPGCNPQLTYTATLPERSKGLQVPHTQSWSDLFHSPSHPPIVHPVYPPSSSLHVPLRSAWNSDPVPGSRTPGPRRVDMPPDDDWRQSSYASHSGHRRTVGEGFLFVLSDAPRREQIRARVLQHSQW
Sequence of USP46 (P62068 whole entry): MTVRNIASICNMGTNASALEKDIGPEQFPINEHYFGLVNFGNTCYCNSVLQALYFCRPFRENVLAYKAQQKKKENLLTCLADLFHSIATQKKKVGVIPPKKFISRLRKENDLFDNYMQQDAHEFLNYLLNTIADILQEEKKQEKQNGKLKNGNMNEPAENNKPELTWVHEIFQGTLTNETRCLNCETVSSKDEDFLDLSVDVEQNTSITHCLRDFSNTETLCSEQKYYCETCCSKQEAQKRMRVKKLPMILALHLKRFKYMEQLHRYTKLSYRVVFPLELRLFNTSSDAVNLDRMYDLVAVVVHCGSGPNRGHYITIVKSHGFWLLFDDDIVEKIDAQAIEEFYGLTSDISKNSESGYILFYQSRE

Cc1cc(C(=O)NC2CCN(C(=O)CCl)CC2)no1
inactive: USP42 -0.284 | USP46 -0.048 | USP47 -0.0545 | USP48 -0.0815 | USP5 0.0506 | USP54 -0.176 | USP7 -0.222 | USP8 -0.0431 | USP9X -0.158 | UniProt O00487 -0.138
